T1: UNK ZnF1-3 (human, UniProt Q9C0B0 31-174)
T1 sequence: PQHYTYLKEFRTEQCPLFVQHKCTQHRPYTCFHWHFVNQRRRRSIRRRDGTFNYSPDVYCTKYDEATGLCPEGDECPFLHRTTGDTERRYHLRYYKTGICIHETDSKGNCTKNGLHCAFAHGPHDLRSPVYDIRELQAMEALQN

B1: chr1:44133529:44133530:+_ENSG00000066135_ENST00000372396|hu_hu|FALSE|FALSE (ssRNA)
RNA: GGGAGUUCUACAGUCCGACGAUCAAACUCAGCUGCUUCUGGCGUGGGCAGAGUAUGGUCAAUAACUGUGUUGUCCUUCCCAGCUUUCCAAAGUUUGUACCUUUCUGGCUGGAACUUUCUCACAAACACAUCCAUGGAGAUCUUCAACAGAGGAUUGAGCAUCA
B2: chr7:149068622:149068623:-_ENSMUSG00000025139_ENSMUST00000001950|mus_hu|mus_mus_mus_hu_False|28_108 (ssRNA)
RNA: GGGAGUUCUACAGUCCGACGAUCGUGCAGGUACUGAGUGUGGCUUGUGGUCUGUCCUGGGUUAGAGUUGUUAAUAUCACGGAACAUACCAUCUAGAACGUUCCAGUCUGCCUGACUACCUUCAUUCCCAAUGGAGAAGAAAUCCAACAGAGGAUUGAGCAUCA
B3: chr12:111867003:111867004:+_ENSMUSG00000018707_ENSMUST00000018851|mus_hu|FALSE|FALSE (ssRNA)
RNA: GGGAGUUCUACAGUCCGACGAUCCACCAGCAUAUUUAUCUUCAUGUAACCUUUCAGAAGCCUCUGAACAAACUCAUAGGACGCAUACUGUCGCAACCGGGCAGGGAAGCUUUUCAGCUGGUUCAGGAGGGCAUCCAAAUUUUGCAACAGAGGAUUGAGCAUCA
B4: chr18:32579733:32579734:+_ENSMUSG00000024381_ENSMUST00000025239|mus_mus|motif|central (ssRNA)
RNA: GGGAGUUCUACAGUCCGACGAUCUUUAUGGAAGUUUUCCUCCAGACCCGCGAUGCUCUGGAACGUGUUGACAUAGAAACCGGCACGGCUGUUCCACAGGGAUGGCAGCUCCUCCUGCAGAUCCACGUUCAUCUCCUCGAACACCAACAGAGGAUUGAGCAUCA
B5: chr8:27055589:27055590:-_ENSMUSG00000037260_ENSMUST00000037609|mus_hu|FALSE|FALSE (ssRNA)
RNA: GGGAGUUCUACAGUCCGACGAUCUUCCCUUUAACAAAGGCUGCUUCAGUCCUCCCUGCAGGCCUACUAGAGUCUUCCAGCAGCACAUCUCAGUGGGAGCCAUCAGAUUUUCCAAAAAAUCUUCUUUCUAUAGAGGAUGUAGGCCAACAGAGGAUUGAGCAUCA
B6: chr16:94690093:94690094:+_ENSMUSG00000040785_ENSMUST00000117648|mus_hu|mus_mus_mus_hu_True|28_38 (ssRNA)
RNA: GGGAGUUCUACAGUCCGACGAUCGGGCUGGGAUGACGGACACACAGCCUCGAUUCCAGGGGGAAAAAGUCUUAGUCGAUACUAAUUAAAAAGUGUUUUUAUAAUUGAUUACCAAAAUUACAUCUAUAAAAGAUGAAAAGCAAACAACAGAGGAUUGAGCAUCA
B7: chr12:16048344:16048345:+_ENSG00000023734_ENST00000419869|hu_hu|hu_hu_hu_mus_True|18_18 (ssRNA)
RNA: GGGAGUUCUACAGUCCGACGAUCAGAUCGUCCAUAAGUAAUAACCAAAAUCUCUCCUUCAGGAAUAUACUCCAUGCUGCUAACAGACAUAUUAAAAUUCAGAGAUUUCACUUCUGUCAUAGUAGCAUGAUCCCAGAGCCGAACCAACAGAGGAUUGAGCAUCA
B8: chr5:134191040:134191041:+_ENSG00000181904_ENST00000394976|hu_hu|motif|central (ssRNA)
RNA: GGGAGUUCUACAGUCCGACGAUCAAAAGCAGCAGUGCCACAGCCAUAACCAAGAUCGGCAAGACGGGAUAGAGCUUUAAUGCGGCCUGGAGGUCUGCCUGGGCUGACUUUGUAUCCCGCAGCUUUAGUUGUCCCCAAAGGUCUCAACAGAGGAUUGAGCAUCA
B9: chr9:74905015:74905016:+_ENSMUSG00000007656_ENSMUST00000169492|mus_hu|FALSE|FALSE (ssRNA)
RNA: GGGAGUUCUACAGUCCGACGAUCUGUGUUUGAAAUAUGUGACCUUUCUUCUAACUUGUGGUCUUAAACUUCUGUUUUACAAAAUCCAAAAGGUAAAUACAGAAGAAAUCAAUACAAUAGAGAUUAUAUUAAAUAAGAGUAACACAACAGAGGAUUGAGCAUCA
B10: chr22:32879901:32879902:+_ENSG00000100225_ENST00000397426|hu_mus|hu_hu_hu_mus_False|8_18 (ssRNA)
RNA: GGGAGUUCUACAGUCCGACGAUCCUCUUCCAUACUCAUGGCAUCCUGAAUUGACUCAGCUUCAACAUUUUGACUAGGCCCUUCCAUACUGUCAUCAGUCCAGGCAUCAAAUGGGGUUGCCUGUCCUUGGAAUGAAUCAGUCCCCAACAGAGGAUUGAGCAUCA
B11: chr6:50805741:50805742:+_ENSG00000008196_ENST00000393655|hu_hu|FALSE|FALSE (ssRNA)
RNA: GGGAGUUCUACAGUCCGACGAUCCAGGGAGGUGAGUAACGUGACAUUUGCUGCUUUGCGCCUGCCCGCGGGUAAAUUCAAACCGAUUUUUUCUAGCCUUUCUCGCAAAGAUCUCCCCCCAUUUUUCGAUUUGGCUCUUCUGAGCAACAGAGGAUUGAGCAUCA
B12: chr7:99593380:99593381:+_ENSMUSG00000052572_ENSMUST00000098308|mus_hu|FALSE|FALSE (ssRNA)
RNA: GGGAGUUCUACAGUCCGACGAUCGGUGAGGAGGCUCUCAUCUCAUCUCUUGGGCAGAAAGCCCGUCAGAGGUUCAUCCCUACACCUGGCACUUUGAGCAAACCAAAGCCUUCCUUCAUACUGCAAUGUCUUUUCUGUCCCACCCAACAGAGGAUUGAGCAUCA
B13: 73047273_73096420_338_5pUTR_ENSG00000163605_ENST00000295862|human|control|control (ssRNA)
RNA: GGGAGUUCUACAGUCCGACGAUCGGCUCAGGAGCUGAAGUUCUGAAAUCAUCCAUCACUUUCUCCAGUUUGAAAAUAAAAUAGCCUUUAAAUUGGGACCACUGAAUCAUUGUUUCUCCAGUCUUGGCUACAUGACAAAGAAACCAACAGAGGAUUGAGCAUCA
B14: chr3:179287964:179287965:+_ENSG00000136518_ENST00000429709|hu_hu|hu_hu_hu_mus_True|28_38 (ssRNA)
RNA: GGGAGUUCUACAGUCCGACGAUCCUUGAGUGGUGAGAUGGCCUCCAUGUUCUCCCUGGGCACGCGGAGGGCAUUGGUGUCUAUGUAGUAGGUGGGCCCGCCUUGUUUGCCUUUAUCACCAUCAAUCUCCAUCAUUGUACUUCCCAACAGAGGAUUGAGCAUCA

Over roughly 24,000 sequences, “enrichment r” has its median near 0.99; the highest 2% begin near 3.7. The list is a sample of the results.

The target of this experiment is T1, UNK ZnF1-3. The experiment can be described thus: nsRBNS (natural sequence RNA bind-n-seq); RBNS binding buffer (assumed for nsRBNS): 25 mM Tris pH 7.5, 150 mM KCl, 3 mM MgCl2, 0.01% Triton X-100, 500 ug/ml BSA, 20 U/ml SUPERase-In, 4 C; UNK is unkempt and MSI1 is Musashi-1; names of the RNAs are library labels; protein concentration not given here; high values mean tight binding.
The molecule B1 registered a binding signal of 0.628 enrichment R.

For the molecule B2, the binding signal is 0.859 enrichment R.

Molecule B3 showed a binding signal of 1.13 enrichment R.

In the case of B4, the binding signal worked out at 0.625 enrichment R.

The molecule B5 displayed a binding signal of 1.28 enrichment R.

As for B6, the binding signal was 1.26 enrichment R.

Regarding B7, the binding signal came out at 0.977 enrichment R.

B8 yielded a binding signal of 1.39 enrichment R.

B9 registered a binding signal of 2.28 enrichment R.

The molecule B10 had a binding signal of 1 enrichment R.

As to B11, the binding signal turned out to be 1.13 enrichment R.

For B12, the binding signal was found to be 1.29 enrichment R.

In turn, B13 displayed a binding signal of 1.25 enrichment R.

The molecule B14 came in with a binding signal of 0.581 enrichment R.
